TcdB GH inh – inhibitors of Clostridioides difficile toxin B glycohydrolase | P18177 | inhibition, % at 9.99 µM | actives 0.24% (n = 350,000) | TcdB glycohydrolase enzymatic assay, plate reader | AID 652162; in the data active means inhibition above about 10%
Y pestis TopoI – inhibitors of Yersinia pestis topoisomerase I. Y. pestis Topo-I cleavage product accumulation, plate reader. activity, % at 10 µM. actives 0.064% (n = 360,000). AID 504884; in the data active means activity above about 50%, passing the limit was not always enough; inconclusive means no clear call, values can overlap the other calls
FadD28 binding – blocks FadD28 binding to the bisubstrate probe; fluorescence polarization; inhibition, % at 12.5 µM; actives 0.22% (n = 360,000); in the data active means inhibition above about 8.5%, passing the limit was not always enough; inconclusive means no clear call, values can overlap the other calls
BioA inh – blocks M. tuberculosis BioA enzyme activity; purified M. tuberculosis BioA enzyme, plate reader; AID 602481; inhibition, % at 9.99 µM; actives 0.096% (n = 360,000); in the data active means inhibition above about 40%; inconclusive means no clear call, values can overlap the other calls
Active calls of the source: *; ? = inconclusive; / = not tested or not shown. Most compounds without a hit are left out; they make up all but 0.47% or so of the library.

SMILES	TcdB GH inh	Y pestis TopoI	FadD28 binding	BioA inh
CCN1/C(=C/C=C/c2oc3ccc(-c4ccccc4)cc3[n+]2CC)Oc2ccc(-c3ccccc3)cc21	1	12	95*	-201
COc1cccc(/C=N/Nc2ncnc3scc(-c4ccccc4)c23)c1O	/	67*	0	/
CCCn1nc(NS(=O)(=O)c2cccc3nonc23)c2cc3cccc(C)c3nc21	-2	16	9.9*	5
Cc1cc(NS(=O)(=O)c2ccc(Nc3nc(-c4sc(N)nc4C)cs3)cc2)no1	/	-21	55*	6
Nc1ncc(S(=O)(=O)c2ccc([N+](=O)[O-])cc2)s1	11*	5	-2	-1
Cc1cccc(NC(=O)Cn2c(=O)n3nc(CCn4nc(C)cc4C)nc3c3ccccc32)c1	/	1	9.0*	1
Cc1ccccc1S(=O)(=O)N1CCCc2nc(-c3ccccc3)ccc21	0	/	/	/
N#CC(C#N)=NNc1ccc(S(N)(=O)=O)cc1	1	-17	25*	0
Cc1nnsc1S(=O)c1ccc(Cl)cc1 (configuration not stated)	3	4	-1	/
COc1ccc(OCc2cc(-c3ccc(Cl)cc3)no2)cc1	19*	1	-3	0
O=C(CNS(=O)(=O)c1ccc([N+](=O)[O-])cc1)N/N=C\c1ccc(O)cc1	14*	3	3	-1
NS(=O)(=O)c1ccc(Nc2nc(-c3ccc(F)cc3)cs2)cc1	3	-23	-3	2
c1ccc(OCc2cc(-c3ccccc3)no2)cc1	1	21	-3	/
CO[C@H](CN(C)Cc1ccc2c(c1)OCO2)[C@H](C)CN(C(=O)c1ccccc1)[C@@H](C)CO	0	/	/	-2
CCN(Cc1ccccc1)C1CCN(Cc2ccc(SC)cc2)CC1	0	18	-1	6
Cc1ccc(C)c2sc(NC(=O)c3ccc(N4C(=O)CCC4=O)cc3)nc12	23*	-5	-1	0
COc1cc(C2c3c(-c4ccccc4O)n[nH]c3C(=O)N2Cc2ccco2)cc(OC)c1OC (configuration not stated)	2	9	-5	-1
N#Cc1cccc(-c2ccc3c(c2)[C@@H]2[C@@H](CCN2S(=O)(=O)c2ccc(F)cc2)[C@H](CO)N3)c1	0	/	/	-1
NC(=O)c1sc2nc3c(c(-c4ccco4)c2c1N)CCCC3	1	-9	-1	7
CN(C)c1ccc(C(=O)c2ccc(O)cc2O)cc1	/	-4	-2	-2
COc1ccccc1C(=O)Nc1cccc(C(=O)c2ccccc2)c1	1	12	-6	0
COc1ccc(NC(=O)CN(C)C(=O)/C=C/c2ccc(S(=O)(=O)N3CCCCCC3)cc2)cc1	0	77*	-5	-1
C=CCOC(=O)c1cc(-c2ccc(/C=C3\C(=O)NC(=O)C(C#N)=C3C)o2)ccc1Cl	/	-19	20*	7
Cc1cc(C(C)(C)C)cc(CN2CCN(S(=O)(=O)c3cccs3)CC2)c1O	11*	-9	0	-4
COC(=O)C1=C(C)N(C)C(=NCc2ccc(OC)cc2)NC1c1cccc(Cl)c1 (configuration not stated)	-1	/	/	/
SMILES	TcdB GH inh	Y pestis TopoI	FadD28 binding	BioA inh
CSc1nc(Cl)cc(Nc2ccc(O)cc2)n1	15*	-13	-3	/
O=C(CN1C(=O)NC2(CCOc3ccccc32)C1=O)c1ccc(Cl)cc1 (configuration not stated)	0	-2	16*	-1
CN1c2ccc(-c3cccc(F)c3)cc2[C@H]2[C@H](CCN2C(=O)c2ccccc2F)[C@@H]1CO	-1	/	/	10
O=S1(=O)[C@H]2C[C@@H]3C=C[C@@]2(CN1Cc1ccccc1F)O3	1	8	-2	-1
Cc1ccc2nc(-c3ccc4c(c3)OCCO4)cn2c1	26*	0	-2	1
O=C(O)c1[nH]c2ccccc2c1-c1ccccc1	/	-4	2	0
Cc1ccc(S(=O)(=O)N[C@@H]2CC[C@H](CCNC(=O)Cc3ccccn3)O[C@H]2CO)cc1	-1	/	/	-5
CCn1cc(C(=O)O)c(=O)c2cc(F)c(N3CCN(C(=S)NC(=O)c4ccc(F)cc4)CC3)cc21	1	4	-1	0
C[C@@H]1CCCCO[C@H](CN(C)Cc2ccc3c(c2)OCO3)[C@H](C)CN([C@H](C)CO)C(=O)c2cc(NC(=O)CCC(F)(F)F)ccc2O1	1	/	/	-1
Cc1cc(N2C(=O)C(O)=C(C(=O)c3cc4ccccc4o3)C2c2cccc(Br)c2)no1 (configuration not stated)	1	78*	-1	0
Cc1nc2cc(C(=O)O)ccc2n1-c1ccc(F)cc1F	/	-12	1	3
O=C(C[C@H]1C[C@H]2c3cc(NC(=O)c4ccc5c(c4)OCO5)ccc3O[C@H]2[C@H](CO)O1)NCc1cccc(F)c1	14*	/	/	-1
CCN(C(=O)CN1C(=O)NC2(CCC(C)CC2)C1=O)C1CCCCC1 (configuration not stated)	14*	-2	-3	0
COc1ccc(NS(=O)(=O)c2cc(N=Nc3c(O)[nH]c(=O)[nH]c3=O)ccc2OC)cc1Br	0	-10	-4	0
COCC(=O)N1CC[C@@H]2[C@H]1c1cc(-c3ccccc3)ccc1N(C)[C@H]2CO	11*	/	/	/
CN1C(=O)NC(c2ccc(O)cc2)C2=C1CN(c1ccc(O)cc1)C2=O (configuration not stated)	19*	8	-2	/
CCC(=O)N1CC[C@@H]2[C@H]1c1cc(-c3ccccc3)ccc1N(C)[C@H]2CO	12*	/	/	8
CCCCCCCCN1[C@@H](CC(=O)OCC)c2cc(C(F)(F)F)ccc2S1(=O)=O	2	70*	-2	2
O=C(CS(=O)(=O)c1c[nH]c2ccccc12)Nc1ccc(F)cc1	0	1	0	0
CCCSc1nc2cc(OC)c(OC)cc2c(=N)n1CCCN1CCOCC1	1	8	-2	/
Cc1ccc(C2=NS(=O)(=O)N(C)C(C(=O)NCc3ccc4c(c3)OCO4)=C2)cc1	6	12	-3	-3
COc1ccc(CN(C)C[C@H]2Oc3ccc(NC(=O)Nc4ccc(OC)cc4)cc3C(=O)N([C@H](C)CO)C[C@@H]2C)cc1	1	/	/	1
C/C=C/c1ccc(O)c(OC)c1	-8	-2	-3	0
Cc1ccc(F)c(NC(=O)/C(C#N)=C(\O)c2ccc(C(C)(C)C)cc2)c1	-2	0	29*	/
Cc1ccc(CSCCNC(=O)c2ccc(N(C)S(=O)(=O)c3ccccc3)cc2)cc1	/	14	8.8*	/
SMILES	TcdB GH inh	Y pestis TopoI	FadD28 binding	BioA inh
Cc1ccccc1S(=O)(=O)N1CCCc2nc(C)c(C)cc21	11*	/	/	/
CN(C)c1ccc(Cc2cc3c(O)ccc(O)c3cc(Cc3ccc(N(C)C)cc3)c2=O)cc1	1	-15	11*	/
Cc1ccc(S(=O)(=O)NC2(C(F)(F)F)NC(=O)N(c3ccc(F)cc3)C2=O)cc1 (configuration not stated)	0	-7	0	-2
O=C(CNS(=O)(=O)c1ccc([N+](=O)[O-])cc1)N/N=C/c1ccc(O)cc1O	-33	-4	22*	-2
O=c1[nH]nc(Cc2ccc(-c3ccc(Cl)cc3)o2)c2ccccc12	/	68*	-1	-2
CCN(C(=O)COc1nc(C)cc(C)c1C#N)c1ccccc1	1	10	0	0
COc1cccc(C(=O)OCn2nnc3ccccc3c2=O)c1OC	-3	3	-1	0
